Compound activity as filed in PubChem.
An excerpt weighted towards active compounds, which were near 0.77% of everything screened.
Tb PYK inh: qHTS of Trypanosoma Brucei Inhibitors. TbPYK enzyme, Kinase-Glo Plus ATP luminescence, 45 min. Potency, µM (titrated, usually from 76.8 µM), for inactives: at the highest dose activity, negative = inhibition, actives largely listed as inhibitors. 0.12% of 410,000 active; note: % is set by controls: 0 for no effect and ±100 for the full control effect; nearly all actives have a fitted effect of over 50% in size
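Quantitative HTS: titrated library compounds versus trypanosomal pyruvate kinase in TEA buffer (pH 7.2) containing KCl, MgCl2, BSA and Tween-20. Reactions were initiated with ADP, 130 uM final. Kinase-Glo Plus luminescence was read after 45 min at RT.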
LmPK inhibitor: qHTS Assay for Inhibitors of Leishmania Mexicana Pyruvate Kinase (LmPK); AID 1721, 2009; Potency, µM (series often up to 57.5 µM), for the others: at the top dose activity change, negative = inhibition, hits mostly inhibitors; 0.37% of 290,000 active; purified LmPK, Kinase-Glo ATP luminescence, 1 h; note: % is set by controls: 0 for no effect and ±100 for the full control effect
Target sequence (Q27686 whole entry, looked up): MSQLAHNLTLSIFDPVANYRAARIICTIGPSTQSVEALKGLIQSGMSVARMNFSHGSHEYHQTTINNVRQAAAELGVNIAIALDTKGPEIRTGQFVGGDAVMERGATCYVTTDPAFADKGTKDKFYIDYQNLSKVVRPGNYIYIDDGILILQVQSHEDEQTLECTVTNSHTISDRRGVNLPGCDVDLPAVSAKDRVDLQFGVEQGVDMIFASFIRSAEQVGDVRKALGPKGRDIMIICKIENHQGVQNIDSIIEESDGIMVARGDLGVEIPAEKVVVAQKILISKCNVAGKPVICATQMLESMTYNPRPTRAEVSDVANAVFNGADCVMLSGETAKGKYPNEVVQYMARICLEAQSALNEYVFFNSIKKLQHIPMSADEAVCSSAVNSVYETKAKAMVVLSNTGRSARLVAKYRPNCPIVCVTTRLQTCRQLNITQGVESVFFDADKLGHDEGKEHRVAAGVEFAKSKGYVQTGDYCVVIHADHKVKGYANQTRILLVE
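Screened at intermediate enzyme activity to detect both inhibitors and activators: LmPK at 0.1 nM, with a 0.5 nM enzyme column as activation reference. PEP 0.5 mM, ADP 0.1 mM; ATP detected by luminescence after 1 h.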
RE007 growth inh: qHTS Assay for Inhibitors of the HIV-1 protein Vpr; 0.21% of 360,000 active; Potency, µM (series often up to 92.2 µM), without a hit: at the top dose activity change, negative = less growth, most hits filed as inhibitors; AID 651644, 2012; S. pombe RE007 Vpr strain, BacTiter-Glo ATP luminescence, 24 h; active = well fitted falling curve with a large enough effect; inconclusive = small, poorly fitted or top-dose-only effect; inactive = no such curve, though single readings can be large or run the other way; note: % is set by controls: 0 for no effect and ±100 for the full control effect; nearly all actives have a fitted effect of over 50% in size
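Fission yeast strain RE007, carrying one chromosomally integrated HIV-1 vpr copy, was seeded at OD 0.01 in PMG+AL medium with 23 nL pinned compound. After 24 h at 30 °C and 99% humidity, viability was read by BacTiter-Glo luminescence.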
NS1 inh: qHTS Assay for Inhibitors of Influenza NS1 Protein Function; 0.4% of 270,000 active; Potency, µM (highest dose often 46.1 µM), inactives show top-dose activity, positive = more growth; calls by dose curve; note: actives are rising curves; nearly all actives have a fitted effect of over 50% in size
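S. cerevisiae expressing influenza A NS1, grown in glucose, washed, then diluted 1:100 into pH 6.0 -URA galactose medium with 23 nl compound. Growth recovery read as OD600; NS1-free strain serves as control.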
Starred values were filed as active, the others as inactive; ? = inconclusive; / = not tested or not shown; [ ] = another dose, or the depositor's remark. Unless noted, calls come from the whole dose curve; as a rule, active = well fitted curve in the direction sought with a large enough effect; inconclusive = small, poorly fitted or top-dose-only effect, or another doubt; inactive = no such curve, though single readings can be large; an effect the other way counts as inactive or inconclusive. Potency is the fitted concentration of half-maximal effect.

SMILES | Tb PYK inh | LmPK inhibitor | RE007 growth inh | NS1 inh
O=C(CSc1cccc[n+]1[O-])N1CCCCCC1 | -4% | -4% | 9% | /
COC(=O)C1=C(C(=O)OC)[C@@H]2N(C)c3ccc(OC)cc3[C@@]23C[C@@H](C(=O)OC)N(C(C)=O)C3=N1 | / | 1%[11.5 µM] | / | /
CC(=O)N(c1ccccc1C)C1CCCC1 | -1% | -8% | -14% | ?
Cc1c(C2=CCN(S(=O)(=O)c3ccc(CC(C)C)cc3)CC2)c2ccccc2n1CC(=O)N1CCCC1 | -2% | / | / | /
Cc1ccc(S(=O)(=O)NNC(=O)C(=O)NNS(=O)(=O)c2ccc(C)cc2)cc1 | -1% | 15% | ? | /
O=C(O)c1ccccc1NS(=O)(=O)c1cccc(C(F)(F)F)c1 | -1% | 5% | 3% | 11%
C[CH2][Hg][S]c1ccccc1C(=O)O | 11µM* | / | -21% | /
Cc1ccc(-n2c(-c3cc(-c4ccco4)[nH]n3)n[nH]c2=S)c(Br)c1 | ? | ? | 14% | 13%
Cc1cc(C)n(CCN(C)Cc2nc(Cc3ccccc3F)no2)n1 | -1% | 28µM* | -11% | 2%
CCCc1cc(-c2n[nH]c(=S)n2-c2cccc(C)c2)cs1 | ? | ? | -1% | 3%
c1ccc(-c2noc(-c3ccncc3)n2)nc1 | ? | 13µM* | ? | 2%
Cc1ccc(-c2nc(-c3ccccn3)no2)cc1 | ? | 2.8µM* | 16µM* | -48%
CCCCc1c(-c2cccc(Cl)c2)ncn1CCc1ccccc1OC | 8% | / | 45µM* | /
CCc1ccccc1NC(=O)c1cc(S(=O)(=O)N(CC)c2ccccc2)ccc1F | 0% | / | / | /
O=C(c1csnn1)N1CCC2(CC1)CCN(c1cccc(-c3ccccc3)c1)CC2 | 0% | / | / | /
O=C(c1ccco1)N1CCN(c2ncnc3c(-c4ccc(Cl)cc4)nsc23)CC1 | 0% | -8% | 4% | -3%
O=Nc1c(O)c2ccccc2c2ccccc12 | 0% | / | 45µM* | /
OCC1OC(OC2C(CO)OC(OC3C(CO)OC(O)C(O)C3O)C(O)C2O)C(O)C(O)C1O (stereo not drawn) | 0% | / | / | /
Cc1ccsc1C(=O)N/N=C/c1ccc2c(c1)OCO2 | ? | 11µM* | ? | -14%
Fc1ccc(NCc2ccccc2-c2nnc(-c3ccccc3Cl)o2)cc1Cl | -15% | / | / | /
Nc1ccc2cc3ccc(N)cc3nc2c1 | -4% | / | / | /
CCOc1ccc(NC(=O)NCc2ccc3c(c2)CCN3C(C)=O)cc1 | -3% | / | / | /
COc1ccccc1-n1c(Cc2cccs2)n[nH]c1=S | ? | -20% | -7% | /
COc1ccc(NC(=O)N2CC[C@@]3(CCCN(C(=O)c4ccncc4)C3)C2)cc1 | -5% | / | / | /
CCOC(=O)N1CCN(C(=O)C2CCN(C(=O)c3ccccc3C)CC2)CC1 | 7.9µM* | / | ? | /
SMILES | Tb PYK inh | LmPK inhibitor | RE007 growth inh | NS1 inh
CCn1c(CCCCc2n[nH]c(=S)n2CC)n[nH]c1=S | -23% | 3% | 5% | 3%
Cc1cccc(-n2c(-c3csc(C(C)C)c3)n[nH]c2=S)c1 | ? | 10µM* | 3% | -39%
COc1ccccc1C(=O)O/N=C(\N)c1ccccn1 | -14% | ? | -24% | -35%
CCc1cnc2c(c1SC(C(C)=O)C(=O)N(C)C)c(=O)n(C)c(=O)n2C (stereo not drawn) | 14µM* | / | / | /
c1ccc(CNc2ccc3ccccc3n2)nc1 | -7% | 18µM* | -10% | -54%
O=c1c(Cl)c(N2CCCCC2)cnn1-c1nc2ccccc2[nH]1 | ? | 14µM* | -14% | -12%
COc1ccc2nc(NC(=O)c3cc(C)oc3C)sc2c1 | -23% | 25µM* | ? | 11%
O=C(CCC1N=C2c3ccccc3N=C(SCc3ccc(F)cc3)N2C1=O)N1CCN(c2ccccc2)CC1 (stereo not drawn) | -8% | / | / | /
O=S(=O)(c1cccc(-c2n[nH]c(=S)n2C2CCCC2)c1)N1CCOCC1 | 6.3µM* | 7%[11.5 µM] | 1% | /
O=C(O)CC(CC(=O)O)C(=O)O | / | / | / | 0%
N#C/C(N=Nc1ccccc1O)=N\Nc1ccccc1O | ? | / | 11µM* | /
S=c1[nH]nc(-c2cc(-c3ccsc3)n[nH]2)n1-c1cccc2ccccc12 | ? | -11% | 8% | /
COc1ccc(NC(=O)Nc2ccccc2C(N)=O)cc1 | -29% | 14µM* | ? | -6%
CN(C(=O)c1ccco1)c1nnc(C23CC4CC(CC(C4)C2)C3)s1 | -2% | 2% | 5% | -37%
Cc1ccc([N+](=O)[O-])c(-c2n[nH]c(=S)n2-c2cccc(Cl)c2)c1 | 3.2µM* | 18µM* | 1% | 3%
CCOc1ccc(-c2cn3nc(CC(C)C)sc3n2)cc1 | 5% | / | / | /
C/C(=C(/CCOC(=O)c1ccccc1)SS/C(CCOC(=O)c1ccccc1)=C(\C)N(C=O)Cc1cnc(C)nc1N)N(C=O)Cc1cnc(C)nc1N | -10% | / | / | /
COc1cccc(-c2nc(-c3ccccn3)no2)c1 | ? | 13µM* | ? | -18%
Cc1cccc(-n2c(-c3csc(C)c3C)n[nH]c2=S)c1 | ? | 11µM* | / | 6%
Cc1ccc(-n2c(-c3cccc(C)c3)n[nH]c2=S)cc1 | 2.8µM* | 8.9µM* | 2% | 2%
Cc1cccc(NC(=O)c2cn(-c3ccccc3)nc2-c2ccccc2)c1C | -3% | / | / | /
O=C(O)c1ccc(N/N=C/c2ccc3c(c2)OCO3)cc1 | ? | 10µM* | ? | -2%
COc1cc(/C=C(/C#N)c2nc(-c3cc4ccccc4oc3=O)cs2)ccc1O | -6% | / | / | /
N/C(=N\OC(=O)c1ccccc1Cl)c1ccccn1 | ? | 7.1µM* | ? | -44%
COc1ccc2nc(NC(=O)c3ccoc3C)sc2c1 | ? | 5µM* | ? | -8%
SMILES | Tb PYK inh | LmPK inhibitor | RE007 growth inh | NS1 inh
CCSC1=NC2(CCCCC2)Nc2sc3c(c21)CCCC3 | -24% | 24% | 40µM* | -2%
NC(=S)NNc1cc(Cl)cc(Cl)c1 | 1% | -4% | 8.9µM* | -135%
S=c1[nH]nc(Cc2cccs2)n1-c1ccccc1 | 8.9µM* | ? | 4% | 12%
C[C@]12CC[C@H]3c4ccc(O)cc4CC[C@@H]3[C@H]1CC[C@@H]2OC(=O)CCc1ccccc1 | / | / | / | -17%
COc1ccc(OC)c(N=c2ssnc2Cl)c1 | 28µM* | -22% | ? | -107%
Cc1nonc1C(=O)N/N=C/c1cccc(O)c1 | -26% | 14µM* | -23% | -12%
CNC(=O)/C(=C\c1cccc(Oc2ccccc2)c1)NC(=O)c1ccccc1 | 5% | -1% | -2% | 0%
CC(=O)c1ccc(-n2c(-c3cc(-c4ccsc4)n[nH]3)n[nH]c2=S)cc1 | ? | 20µM* | 1% | /
CN=c1sc(C(=O)Nc2cccc(Cl)c2)cc(=O)n1C | 20µM* | 2% | 0% | -13%
O=C(Nc1ccc2c(c1)OCCO2)c1ccco1 | -4% | 25µM* | -2% | 1%[9.22 µM]
Nc1nc(Nc2ccccc2)nc2ccccc12 | -23% | 16µM* | ? | -34%
COc1cc([N+](=O)[O-])c(OC)cc1SCc1n[nH]c(=S)n1-c1ccc(C)cc1 | 2.5µM* | ? | -3% | -4%
C=CCN1c2ccccc2[C@]23C[C@@H](C(=O)OC)N(S(=O)(=O)CCCC)C2=NC(C(=O)OC)=C(C(=O)OC)[C@H]13 | / | 2%[11.5 µM] | / | /
COc1ccc(S(=O)(=O)NCCS(=O)(=O)N2CCN(c3ccccc3)CC2)cc1OC | 3% | / | / | /
